SARS PLpro yeast = blocks SARS-CoV papain-like protease in a yeast assay; S. cerevisiae expressing SARS-CoV PLpro, growth rescue; Potency, µM (highest dose often 32.9 µM), without a hit: at the top dose activity, positive = growth rescue, actives largely listed as activators; actives 0.19% (n = 330,000); calls by dose curve; also: 0% is about no effect; nearly all actives have a fitted effect of over 55% in size
Sm TGR inh = blocks Schistosoma mansoni thioredoxin glutathione reductase; Q962Y6; purified TGR, DTNB reduction, TNB absorbance 405 nm; Potency, µM (series often up to 114 µM), without a hit: top-dose activity change, negative = inhibition, usual class: inhibitors; actives 3% (n = 360,000); AID 485364; also: % is scaled to controls: 0 for no effect and ±100 for the full control effect; nearly all actives have a fitted effect of over 60% in size
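TGR 20 nM + NADPH 100 uM (dispensed conc.), cpd preinc 15 min RT; start with NADPH (500 uM addition) then DTNB (15 mM addition). Kinetic TNB absorbance, 405 nm filter. Four-parameter Hill fit across titration.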
Pf growth 48h = inhibits P. falciparum growth in the first generation, 48 h. Potency, µM (top dose mostly 28.7 µM), inactives show at the highest dose activity change, negative = inhibition, hits mostly inhibitors. actives 5.9% (n = 310,000). P. falciparum luciferase growth in erythrocytes, 48 h; also: % is scaled to controls: 0 for no effect and ±100 for the full control effect
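Luminescence readout; reporter = integrated firefly luciferase in P. falciparum. RBC culture at 2% hematocrit, 0.1% parasitemia final, 37 C/5% CO2; decreased signal taken as growth inhibition.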
Pf growth 96h = inhibits malaria parasite growth, 96 h. P. falciparum luciferase reporter growth, 96 h. Potency, µM (doses to about 28.7 µM), for the others: at the top dose activity change, negative = inhibition, most hits filed as inhibitors. actives 6.9% (n = 320,000); also: % is scaled to controls: 0 for no effect and ±100 for the full control effect
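Compounds incubated with erythrocytes infected by luciferase-expressing P. falciparum (2% hematocrit, 0.05% parasitemia final) for 96 hours, 37 C in 5% CO2. Growth inhibition scored as decreased luciferase luminescence.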
An asterisk follows results filed as active. Shown are actives, neighbours in structure and some others; about 12% of the full set was active somewhere. Unless noted, calls follow the shape of the dose curve; as a rule, active = well fitted curve in the direction sought with a large enough effect; inconclusive = small, poorly fitted or top-dose-only effect, or another doubt; inactive = no such curve, though single readings can be large; an effect the other way counts as inactive or inconclusive. Potency is read from the fitted curve at half-maximal effect.

Screening Cc1cc2nc3c(=O)n(C)c(=O)n(C)c3nc2cc1N=CN(C)C returned Sm TGR inh -10.4%.
`COc1ccc(OC)c(NS(=O)(=O)c2cc3c(cc2Cl)N(C(C)=O)CCO3)c1` gave Sm TGR inh 2.51µM*.
`Cc1c2ccccc2c(C)c2c1ccc1ccccc12` gave Sm TGR inh -1.0%, Pf growth 48h 0.928µM* and Pf growth 96h 0.657µM*.
CCCc1cnc(NCCNCC(O)COc2ccc(Cl)c(Cl)c2)nc1 (stereo unspecified) was read as SARS PLpro yeast 7.3%, Sm TGR inh -1.3%, Pf growth 48h inconclusive and Pf growth 96h 11.7µM*.
Screening Oc1cccc(NC(=S)Nc2cccnc2)c1 returned SARS PLpro yeast 4.0%, Sm TGR inh 50.1µM*, Pf growth 48h 15.1% and Pf growth 96h 60.3%.
Cc1cccc(C(=O)Nc2ccccc2OCc2cc(=O)n3c(C)csc3n2)c1 was read as Sm TGR inh 0.0%.
For CC(=O)N1CCN(c2ccc(S(C)(=O)=O)cc2[N+](=O)[O-])CC1 the results were SARS PLpro yeast 1.2%, Sm TGR inh -10.3%, Pf growth 48h -5.0% and Pf growth 96h 6.7%.
`CN(C)c1ccc(C(CNS(=O)(=O)c2ccc([N+](=O)[O-])cc2)N2CCCC2)cc1` (stereo unspecified) gave SARS PLpro yeast -4.5%, Sm TGR inh -22.5%, Pf growth 48h 44.3% and Pf growth 96h inconclusive.
Screening O=C(O)c1cc(-c2ccccc2)n[nH]1 returned SARS PLpro yeast 17.8%, Sm TGR inh -2.2%, Pf growth 48h 13.4% and Pf growth 96h 18.5%.
Cn1c(=O)c2c(SCc3ccccn3)nc(CC(C)(C)C)nc2n(C)c1=O was read as SARS PLpro yeast 2.0%, Sm TGR inh 5.3%, Pf growth 48h 11.7µM* and Pf growth 96h inconclusive.
Screening CCCN1Cc2cccc(C(=O)NC(CC(=O)OCC)c3ccc(OC(C)C)cc3)c2C1=O (stereo unspecified) returned SARS PLpro yeast -3.7%, Sm TGR inh 1.0%, Pf growth 48h 13.1µM* and Pf growth 96h -15.7%.
For O=C1C2C(c3ccccc3)CC=CC2[C@H](c2ccc(C(F)(F)F)cc2)N1Cc1ccccc1 (stereo partly specified) the results were SARS PLpro yeast -7.7%, Sm TGR inh -1.6%, Pf growth 48h 3.29µM* and Pf growth 96h inconclusive.
`Cc1ccc2c(c1)N(CCC(=O)NCc1ccccc1Cl)C(=O)CO2` gave Sm TGR inh 6.3%.
For CC(C)(C)C(=O)/C(=C\c1ccc([N+](=O)[O-])cc1)n1cncn1 the results were SARS PLpro yeast -88.9%, Sm TGR inh 2.24µM*, Pf growth 48h 11.7µM* and Pf growth 96h inconclusive.
O=C1NC(=O)/C(=C\c2ccccc2OCc2ccc([N+](=O)[O-])cc2)N1 was read as SARS PLpro yeast 6.9%, Sm TGR inh 1.0%, Pf growth 48h 29.2% and Pf growth 96h 11.7µM*.
For CCOC(=O)c1cc2c3ccccc3n(CC)c2nc1N the results were SARS PLpro yeast 8.5%, Sm TGR inh 15.1% and Pf growth 48h inconclusive.
`CCOC(=O)CNC(c1ccccc1)c1cc(Br)ccc1NC(=O)c1ccc(Cl)cc1` (stereo unspecified) gave Sm TGR inh 1.4%.
For Cc1cc(NC(=O)CSc2nnc(-c3ccccc3)o2)no1 the results were SARS PLpro yeast 0.0%, Sm TGR inh -0.5%, Pf growth 48h inconclusive and Pf growth 96h 11.7µM*.
Screening Cc1onc(-c2ccccc2Cl)c1C(=O)NC(=S)Nc1ccc(C(C)C)cc1 returned SARS PLpro yeast -0.6%, Sm TGR inh 6.7%, Pf growth 48h 5.22µM* and Pf growth 96h 13.1µM*.
CCC(=O)N1CCc2cc(CNC(=O)c3cccc(N(C)C)c3)ccc21 was read as Sm TGR inh 2.4%.
`Cc1oc2cc(Br)c(O)c(Br)c2c1-c1ccccc1` gave SARS PLpro yeast -11.9%, Sm TGR inh 10µM*, Pf growth 48h -1.4% and Pf growth 96h 22.7%.

Compound activity deposited in PubChem BioAssay by National Center for Advancing Translational Sciences (NCATS).
